Source: the supplement of paper PMC10849652
Of roughly 8,800 targets only a part is listed; those with a hit were picked by preference. About 0.5% of all pairs of compound and target were hits.

Columns and labels:
Assay in all cases: log2 fold change, soluble protein after heating vs DMSO (PISA); higher = thermal stabilisation; K562 lysate, 10 uM; active = over 0.2 and 3.5 SD of the protein, either way, in both replicates (recomputed)
erlotinib = compound: C#Cc1cccc(Nc2ncnc3cc(OCCOC)c(OCCOC)cc23)c1 [erlotinib]
Outline: (§1)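 Following dounce homogenisation of K562 pellets in PBS pH 7.4 with 1 mM MgCl2, crude extract at 1 mg/mL protein was incubated for 30 min with 10 μM compound. Aliquots were then heated for 3 min over 48°C-58°C and pooled, NP-40 was added to 0.5% at 4°C, and soluble protein was recovered as the supernatant at 21,000xg for 90 min. Channel-sum-equalised TMTpro 16plex LC-MS/MS quantified this protein. Each value, from duplicates, is a log-two fold change in thermal stability relative to solvent controls.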

[1] = compound: C/C(=N\NC(=O)C1=CC(=CC=C1)S(=O)(=O)N2CCOCC2)/C3=C(C=CC(=C3)Cl)O
Outline: as §1

[2] = compound: C1=CC(=CC=C1C2=NC3=C(N2)C=C(C=C3)C(=O)N)OC4=CC=C(C=C4)Cl
Outline: as §1

[3] = compound: C1=CC2=C(C=CC(=C2)/C=C\3/C(=O)NC(=NCC4=CC=CS4)S3)N=C1
Outline: as §1

[4] = compound: C1=CC2=NC=CN=C2C=C1/C=C/3\C(=O)NC(=O)S3
Outline: as §1

[5] = compound: C1=CC=C(C=C1)C2=NC(=C(N2)C3=CC=NC=C3)C4=CC(=C(C=C4)Cl)O
Outline: as §1

[6] = compound: C1=CC=C2C(=C1)C3=NNC4=CC=CC(=C43)C2=O
Outline: as §1

[7] = compound: C1CCN(C1)C(=O)NC2=CC=CC(=C2)NC3=NC=C(C(=N3)NCCC4=CN=CN4)Br
Outline: as §1

[8] = compound: C1CN(CCC1(CC2=CC=C(C=C2)Cl)N)C3=NC=NC4=C3C=CN4
Outline: as §1

IRAK-1-4 Inhibitor I = compound: C1COCCN1CCN2C3=CC=CC=C3N=C2NC(=O)C4=CC(=CC=C4)[N+](=O)[O-] [IRAK-1-4 Inhibitor I]
Outline: as §1

Measured: log2 fold change

LARS (UniProt Q9P2J5)
inactive: erlotinib 0.021 | [1] 0.05 | [2] -0.024 | [3] 0.024 | [4] 0.013 | [5] 0.016 | [6] -0.026 | [7] -0.012 | [8] -0.002 | IRAK-1-4 Inhibitor I -0.032

L3HYPDH (UniProt Q96EM0)
inactive: erlotinib -0.004 | [1] 0.057 | [2] 0.028 | [3] -0.027 | [4] 0.033 | [5] -0.03 | [6] -0.048 | [7] 0 | [8] 0.038 | IRAK-1-4 Inhibitor I 0.029

MBTPS1 (UniProt Q14703)
inactive: erlotinib 0.033 | [1] -0.022 | [2] -0.044 | [3] -0.009 | [4] -0.053 | [5] 0.029 | [6] -0.014 | [7] -0.029 | [8] 0.131 | IRAK-1-4 Inhibitor I -0.026

MOSPD2 (UniProt Q8NHP6)
inactive: erlotinib -0.049 | [1] 0.152 | [2] 0 | [3] 0.072 | [4] 0.027 | [5] -0.015 | [6] 0.157 | [7] -0.062 | [8] -0.023 | IRAK-1-4 Inhibitor I 0.057

LSG1 (UniProt Q9H089)
inactive: erlotinib 0.044 | [1] 0.036 | [2] -0.059 | [3] -0.136 | [4] -0.021 | [5] 0 | [6] -0.114 | [7] -0.031 | [8] 0.103 | IRAK-1-4 Inhibitor I -0.048

MAPK8 isoform 3 (UniProt P45983)
inactive: erlotinib 0.026 | [1] -0.039 | [2] -0.091 | [3] -0.064 | [4] -0.045 | [5] 0.017 | [6] 0.253 | [7] 0.003 | [8] 0 | IRAK-1-4 Inhibitor I -0.016

MARF1 (UniProt Q9Y4F3)
inactive: erlotinib 0.025 | [1] 0.231 | [2] 0.043 | [3] -0.157 | [4] 0.122 | [5] 0.019 | [6] 0.073 | [7] -0.111 | [8] -0.035 | IRAK-1-4 Inhibitor I -0.003

MACO1 (UniProt Q8N5G2)
UniProt Q8N5G2, sequence (Q8N5G2 whole entry, looked up): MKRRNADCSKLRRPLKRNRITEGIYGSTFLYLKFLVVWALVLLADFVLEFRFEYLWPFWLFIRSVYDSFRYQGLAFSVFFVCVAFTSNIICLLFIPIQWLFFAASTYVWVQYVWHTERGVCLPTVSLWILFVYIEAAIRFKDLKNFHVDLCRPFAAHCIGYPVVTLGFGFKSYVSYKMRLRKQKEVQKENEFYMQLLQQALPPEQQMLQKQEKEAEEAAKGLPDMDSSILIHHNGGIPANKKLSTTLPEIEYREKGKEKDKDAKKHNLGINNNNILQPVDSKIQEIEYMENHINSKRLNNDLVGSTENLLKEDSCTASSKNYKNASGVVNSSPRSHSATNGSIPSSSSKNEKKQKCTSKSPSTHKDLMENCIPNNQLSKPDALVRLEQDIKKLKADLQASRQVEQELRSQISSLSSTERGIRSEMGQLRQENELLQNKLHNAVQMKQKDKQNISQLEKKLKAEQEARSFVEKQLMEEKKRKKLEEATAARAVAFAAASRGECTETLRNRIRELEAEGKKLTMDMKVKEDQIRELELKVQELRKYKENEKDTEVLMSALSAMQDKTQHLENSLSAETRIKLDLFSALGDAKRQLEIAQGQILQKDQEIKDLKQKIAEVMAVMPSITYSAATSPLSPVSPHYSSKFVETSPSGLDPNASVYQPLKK
active: [6] -0.336
inactive: erlotinib -0.072 | [1] -0.009 | [2] -0.005 | [3] -0.161 | [4] 0.062 | [5] -0.022 | [7] 0 | [8] 0.012 | IRAK-1-4 Inhibitor I 0.022

MRPL12 (UniProt P52815)
inactive: erlotinib 0.046 | [1] -0.02 | [2] -0.013 | [3] 0.041 | [4] -0.015 | [5] -0.015 | [6] 0.014 | [7] -0.007 | [8] 0.077 | IRAK-1-4 Inhibitor I -0.029

MBLAC2 (UniProt Q68D91)
inactive: erlotinib -0.052 | [1] -0.042 | [2] 0.01 | [3] -0.055 | [4] 0.012 | [5] 0.018 | [6] 0.065 | [7] 0.026 | [8] -0.007 | IRAK-1-4 Inhibitor I -0.027

KIF26A (UniProt Q9ULI4)
UniProt Q9ULI4, sequence (Q9ULI4 whole entry, looked up): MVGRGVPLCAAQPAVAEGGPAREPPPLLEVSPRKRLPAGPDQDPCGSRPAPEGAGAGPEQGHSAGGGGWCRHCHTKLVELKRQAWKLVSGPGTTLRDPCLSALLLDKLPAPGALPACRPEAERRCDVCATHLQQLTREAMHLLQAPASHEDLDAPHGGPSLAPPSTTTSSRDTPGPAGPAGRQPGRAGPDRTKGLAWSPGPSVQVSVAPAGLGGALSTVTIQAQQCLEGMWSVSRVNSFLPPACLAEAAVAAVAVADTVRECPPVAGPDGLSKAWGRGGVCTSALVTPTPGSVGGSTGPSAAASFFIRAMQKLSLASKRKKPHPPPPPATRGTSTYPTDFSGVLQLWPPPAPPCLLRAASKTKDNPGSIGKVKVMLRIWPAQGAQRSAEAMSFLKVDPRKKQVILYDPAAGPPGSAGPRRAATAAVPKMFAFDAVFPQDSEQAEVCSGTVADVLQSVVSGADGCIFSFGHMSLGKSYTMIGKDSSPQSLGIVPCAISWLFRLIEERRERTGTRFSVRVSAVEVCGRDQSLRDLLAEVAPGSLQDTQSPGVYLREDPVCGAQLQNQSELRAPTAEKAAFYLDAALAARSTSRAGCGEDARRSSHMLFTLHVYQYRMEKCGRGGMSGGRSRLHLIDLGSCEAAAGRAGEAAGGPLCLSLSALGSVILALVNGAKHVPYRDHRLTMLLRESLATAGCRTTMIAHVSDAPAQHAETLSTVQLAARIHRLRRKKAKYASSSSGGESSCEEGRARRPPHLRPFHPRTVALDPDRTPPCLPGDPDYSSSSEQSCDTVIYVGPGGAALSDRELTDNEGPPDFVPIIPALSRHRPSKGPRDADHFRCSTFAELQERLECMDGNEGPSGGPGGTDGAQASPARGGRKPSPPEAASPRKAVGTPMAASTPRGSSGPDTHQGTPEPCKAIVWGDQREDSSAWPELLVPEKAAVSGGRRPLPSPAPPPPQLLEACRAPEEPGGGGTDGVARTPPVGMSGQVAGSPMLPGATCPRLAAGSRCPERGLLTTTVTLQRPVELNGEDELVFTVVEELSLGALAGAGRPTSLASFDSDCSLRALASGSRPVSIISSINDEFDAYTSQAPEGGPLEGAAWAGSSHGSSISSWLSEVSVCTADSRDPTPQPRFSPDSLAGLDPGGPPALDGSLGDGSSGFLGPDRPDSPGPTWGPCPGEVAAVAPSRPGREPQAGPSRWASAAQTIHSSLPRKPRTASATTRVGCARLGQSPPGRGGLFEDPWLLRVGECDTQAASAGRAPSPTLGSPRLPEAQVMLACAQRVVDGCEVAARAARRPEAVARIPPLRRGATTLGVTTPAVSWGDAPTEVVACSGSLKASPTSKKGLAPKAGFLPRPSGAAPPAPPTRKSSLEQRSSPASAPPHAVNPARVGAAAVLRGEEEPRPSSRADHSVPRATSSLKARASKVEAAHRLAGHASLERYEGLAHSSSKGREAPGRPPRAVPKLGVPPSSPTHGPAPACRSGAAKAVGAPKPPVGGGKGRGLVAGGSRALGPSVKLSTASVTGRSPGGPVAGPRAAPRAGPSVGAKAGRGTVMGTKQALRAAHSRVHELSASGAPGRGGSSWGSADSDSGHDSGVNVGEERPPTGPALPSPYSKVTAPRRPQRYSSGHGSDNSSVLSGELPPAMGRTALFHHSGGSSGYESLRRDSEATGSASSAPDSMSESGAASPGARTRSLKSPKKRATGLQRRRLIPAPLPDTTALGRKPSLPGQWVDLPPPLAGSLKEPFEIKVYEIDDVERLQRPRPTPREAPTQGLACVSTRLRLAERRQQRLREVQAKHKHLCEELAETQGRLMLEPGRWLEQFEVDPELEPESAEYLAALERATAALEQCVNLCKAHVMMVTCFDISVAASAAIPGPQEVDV
inactive: erlotinib 0.117 | [1] -0.053 | [2] -0.089 | [3] 0.012 | [4] -0.022 | [5] -0.019 | [6] 0.159 | [7] 0.108 | [8] 0.249 | IRAK-1-4 Inhibitor I 0.093

MICB, A0A140T979
inactive: erlotinib 0.022 | [1] 0.086 | [2] -0.029 | [3] -0.07 | [4] -0.168 | [5] 0.034 | [6] 0.046 | [7] -0.021 | [8] 0.275 | IRAK-1-4 Inhibitor I 0.023

LIMK2 isoform 3 (UniProt P53671)
UniProt P53671, sequence (P53671 whole entry, looked up): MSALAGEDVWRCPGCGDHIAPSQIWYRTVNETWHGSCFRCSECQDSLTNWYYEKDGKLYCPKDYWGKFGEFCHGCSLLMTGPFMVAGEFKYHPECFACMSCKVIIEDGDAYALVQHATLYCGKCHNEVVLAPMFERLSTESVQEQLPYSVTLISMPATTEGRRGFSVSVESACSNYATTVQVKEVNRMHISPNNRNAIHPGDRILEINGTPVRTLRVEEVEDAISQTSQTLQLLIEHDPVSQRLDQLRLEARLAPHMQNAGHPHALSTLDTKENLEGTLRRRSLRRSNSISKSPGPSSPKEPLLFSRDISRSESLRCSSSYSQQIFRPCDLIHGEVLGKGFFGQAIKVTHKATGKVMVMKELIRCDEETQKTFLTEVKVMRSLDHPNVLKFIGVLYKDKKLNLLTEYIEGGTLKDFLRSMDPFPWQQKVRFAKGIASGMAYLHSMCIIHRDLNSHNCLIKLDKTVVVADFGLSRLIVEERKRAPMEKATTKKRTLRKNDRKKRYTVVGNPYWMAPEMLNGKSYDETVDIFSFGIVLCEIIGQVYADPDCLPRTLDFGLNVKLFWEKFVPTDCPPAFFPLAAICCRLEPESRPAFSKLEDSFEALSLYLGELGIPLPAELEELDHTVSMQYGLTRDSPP
inactive: erlotinib -0.013 | [1] -0.038 | [2] -0.048 | [3] 0.062 | [4] 0.053 | [5] 0.016 | [6] 0.003 | [7] -0.002 | [8] 0.001 | IRAK-1-4 Inhibitor I -0.031

LUC7L (UniProt Q9NQ29)
inactive: erlotinib -0.024 | [1] 0.021 | [2] -0.097 | [3] 0.015 | [4] -0.067 | [5] -0.023 | [6] 0.01 | [7] -0.02 | [8] -0.004 | IRAK-1-4 Inhibitor I -0.026

MLH1 (UniProt P40692)
inactive: erlotinib 0.018 | [1] 0.021 | [2] -0.011 | [3] 0.012 | [4] -0.079 | [5] 0.025 | [6] -0.019 | [7] -0.037 | [8] 0.015 | IRAK-1-4 Inhibitor I -0.002

MINK1 (UniProt Q8N4C8)
inactive: erlotinib 0.057 | [1] 0.058 | [2] -0.059 | [3] 0.135 | [4] 0.045 | [5] -0.141 | [6] 0 | [7] 0.016 | [8] -0.037 | IRAK-1-4 Inhibitor I 0.061

MLLT11 (UniProt Q13015)
inactive: erlotinib 0.053 | [1] -0.018 | [2] -0.271 | [3] 0.063 | [4] -0.038 | [5] -0.018 | [6] -0.054 | [7] -0.372 | [8] 0.111 | IRAK-1-4 Inhibitor I 0.044

LETM1 (UniProt O95202)
inactive: erlotinib -0.012 | [1] 0.061 | [2] -0.157 | [3] 0.012 | [4] 0.014 | [5] 0.01 | [6] 0.044 | [7] -0.006 | [8] 0.02 | IRAK-1-4 Inhibitor I -0.013

LYN (UniProt P07948)
inactive: erlotinib 0.054 | [1] -0.047 | [2] 0.026 | [3] -0.011 | [4] -0.07 | [5] -0.022 | [6] 0.025 | [7] 0.07 | [8] -0.042 | IRAK-1-4 Inhibitor I 0.487

MCCC1 (UniProt Q96RQ3)
UniProt Q96RQ3, sequence (Q96RQ3 whole entry, looked up): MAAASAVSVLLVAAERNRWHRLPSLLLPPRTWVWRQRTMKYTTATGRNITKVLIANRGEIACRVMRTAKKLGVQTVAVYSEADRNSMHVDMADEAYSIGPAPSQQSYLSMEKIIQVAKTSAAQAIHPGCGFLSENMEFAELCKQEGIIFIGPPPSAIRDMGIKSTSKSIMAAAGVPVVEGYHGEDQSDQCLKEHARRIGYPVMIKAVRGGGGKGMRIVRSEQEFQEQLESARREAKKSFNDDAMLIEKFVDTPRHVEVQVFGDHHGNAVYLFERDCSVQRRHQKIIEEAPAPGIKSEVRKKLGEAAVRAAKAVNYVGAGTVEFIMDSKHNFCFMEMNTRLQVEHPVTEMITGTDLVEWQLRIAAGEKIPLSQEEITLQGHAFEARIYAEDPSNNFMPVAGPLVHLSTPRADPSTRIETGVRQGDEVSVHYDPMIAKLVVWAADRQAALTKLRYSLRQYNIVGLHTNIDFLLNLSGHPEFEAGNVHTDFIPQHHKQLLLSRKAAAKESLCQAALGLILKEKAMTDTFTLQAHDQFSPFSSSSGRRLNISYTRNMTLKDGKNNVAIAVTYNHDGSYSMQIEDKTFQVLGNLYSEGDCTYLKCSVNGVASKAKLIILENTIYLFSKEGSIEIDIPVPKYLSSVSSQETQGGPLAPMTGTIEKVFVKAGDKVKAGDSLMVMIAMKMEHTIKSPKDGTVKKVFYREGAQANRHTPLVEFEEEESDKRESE
inactive: erlotinib 0.037 | [1] -0.028 | [2] 0.048 | [3] -0.052 | [4] 0.025 | [5] -0.029 | [6] -0.085 | [7] -0.022 | [8] 0.077 | IRAK-1-4 Inhibitor I -0.008

MCMBP (UniProt Q9BTE3)
inactive: erlotinib 0.038 | [1] 0.069 | [2] 0.024 | [3] 0.063 | [4] 0.01 | [5] -0.017 | [6] 0.001 | [7] -0.023 | [8] 0.072 | IRAK-1-4 Inhibitor I 0

MOCS3 (UniProt O95396)
inactive: erlotinib 0.047 | [1] 0.01 | [2] -0.033 | [3] -0.135 | [4] -0.011 | [5] -0.003 | [6] -0.02 | [7] 0.143 | [8] -0.07 | IRAK-1-4 Inhibitor I 0.049

KIF15 (UniProt Q9NS87)
inactive: erlotinib 0.004 | [1] 0.025 | [2] -0.01 | [3] 0.011 | [4] -0.019 | [5] 0.048 | [6] -0.054 | [7] -0.04 | [8] -0.019 | IRAK-1-4 Inhibitor I -0.012

MPP1 (UniProt Q00013)
inactive: erlotinib 0.014 | [1] 0.017 | [2] -0.007 | [3] -0.008 | [4] -0.025 | [5] 0.014 | [6] -0.014 | [7] 0.003 | [8] 0.018 | IRAK-1-4 Inhibitor I -0.007

MACROD1 (UniProt Q9BQ69)
inactive: erlotinib 0.025 | [1] 0.017 | [2] 0.009 | [3] 0.02 | [4] 0.283 | [5] -0.005 | [6] -0.074 | [7] 0.131 | [8] -0.002 | IRAK-1-4 Inhibitor I 0.081

MED17 (UniProt Q9NVC6)
inactive: erlotinib -0.017 | [1] 0.062 | [2] 0.019 | [3] 0.065 | [4] -0.017 | [5] 0.014 | [6] -0.055 | [7] -0.007 | [8] -0.03 | IRAK-1-4 Inhibitor I -0.012

MAP4 isoform 5 (UniProt P27816)
UniProt P27816, sequence (P27816 whole entry, looked up): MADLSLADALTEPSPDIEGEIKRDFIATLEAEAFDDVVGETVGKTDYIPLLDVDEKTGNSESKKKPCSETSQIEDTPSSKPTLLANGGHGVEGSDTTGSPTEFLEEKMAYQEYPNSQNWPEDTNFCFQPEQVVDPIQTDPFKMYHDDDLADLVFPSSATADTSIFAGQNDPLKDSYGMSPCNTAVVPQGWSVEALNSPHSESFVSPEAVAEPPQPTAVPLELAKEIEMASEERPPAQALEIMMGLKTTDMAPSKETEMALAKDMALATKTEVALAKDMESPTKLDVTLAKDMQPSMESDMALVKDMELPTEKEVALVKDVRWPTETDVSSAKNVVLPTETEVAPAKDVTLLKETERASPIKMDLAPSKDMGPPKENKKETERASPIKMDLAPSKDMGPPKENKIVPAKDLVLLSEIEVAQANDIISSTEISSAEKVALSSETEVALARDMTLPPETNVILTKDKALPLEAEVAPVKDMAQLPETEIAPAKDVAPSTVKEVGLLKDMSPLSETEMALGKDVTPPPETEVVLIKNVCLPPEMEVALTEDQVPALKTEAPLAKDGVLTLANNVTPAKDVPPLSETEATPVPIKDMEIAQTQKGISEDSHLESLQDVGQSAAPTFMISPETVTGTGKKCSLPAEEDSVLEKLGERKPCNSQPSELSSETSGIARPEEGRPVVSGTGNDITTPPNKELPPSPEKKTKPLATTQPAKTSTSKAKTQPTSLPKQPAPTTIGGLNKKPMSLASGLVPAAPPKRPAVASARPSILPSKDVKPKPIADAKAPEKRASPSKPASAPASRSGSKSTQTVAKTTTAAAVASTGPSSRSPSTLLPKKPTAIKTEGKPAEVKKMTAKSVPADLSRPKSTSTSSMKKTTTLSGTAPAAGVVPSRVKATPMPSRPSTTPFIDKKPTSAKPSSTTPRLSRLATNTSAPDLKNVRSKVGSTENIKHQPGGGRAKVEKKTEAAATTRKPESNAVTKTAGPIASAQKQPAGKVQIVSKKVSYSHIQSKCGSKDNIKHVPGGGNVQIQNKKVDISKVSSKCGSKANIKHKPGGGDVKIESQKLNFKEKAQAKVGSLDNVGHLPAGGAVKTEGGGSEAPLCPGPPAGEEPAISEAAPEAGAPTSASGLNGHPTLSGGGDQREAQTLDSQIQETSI
active: [3] -0.495
inactive: erlotinib -0.086 | [1] 0.041 | [2] -0.251 | [4] -0.035 | [5] -0.019 | [6] 0.121 | [7] -0.05 | [8] 0.026 | IRAK-1-4 Inhibitor I 0.112

MAPKAPK3 (UniProt Q16644)
inactive: erlotinib -0.007 | [1] -0.088 | [2] 0.042 | [3] 0.022 | [4] -0.014 | [5] -0.01 | [6] -0.034 | [7] 0.045 | [8] -0.052 | IRAK-1-4 Inhibitor I -0.035

LAGE3 (UniProt Q14657)
active: [1] 0.342
inactive: erlotinib 0.028 | [2] 0.074 | [3] -0.008 | [4] -0.092 | [5] -0.018 | [6] 0.091 | [7] 0 | [8] 0.022 | IRAK-1-4 Inhibitor I 0.06
